# Assay outcomes as filed in PubChem BioAssay.
# USP1-UAF1 inh = Inhibitors of USP1/UAF1: Primary Screen | recombinant USP1/UAF1, Ub-Rhodamine cleavage fluorescence | Potency, µM (top dose mostly 57.1 µM), for inactives: at the highest dose activity change, negative = inhibition, usual class: inhibitors | actives 0.23% (n = 390,000) | Ubiquitin carboxyl-terminal hydrolase 1 (Homo sapiens), O94782; further: on the % scale 0 is the no-effect control and ±100 the full control effect; nearly all actives have a fitted effect of over 60% in size
#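 USP1/UAF1 complex at 1 nM was preincubated with compound for 15 min at room temperature, then Ub-Rho substrate (150nM final) was added. Fluorescence (480/540 nm) was read kinetically, 6 reads every 60 seconds.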
# EPAC2 agonist = qHTS for Agonist of cAMP-regulated guanine nucleotide exchange factor 4 (EPAC2): primary screen; actives 0.079% (n = 360,000); Rap guanine nucleotide exchange factor 4 (Homo sapiens), Q8WZA2; AID 720711, 2013; EPAC2 activation, biochemical qHTS; response scale: 100% = 6.5 mM cAMP response; Potency, µM (top dose mostly 154 µM), for inactives: at the top dose activation, actives largely listed as activators; further: nearly all actives have a fitted effect of over 50% in size
#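 Compounds were added across a concentration range to EPAC2 (100 nM), RAP1B-BODIPY-GDP (250 nM) and GDP (50 uM). After 5 min at room temperature, fluorescence was recorded at 5-min intervals for 30 min.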
# USP2a block = qHTS Assay for Inhibitors of Ubiquitin-specific Protease USP2a Using CHOP2 as the Reporter. USP2 core, Ub-CHOP2 coupled fluorogenic reporter, 485/531. Potency, µM (titrated, usually from 38.3 µM), for the others: at the highest dose activity change, negative = inhibition, hits mostly inhibitors. actives 0.01% (n = 330,000);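 further: plate controls were DMSO wells for no effect and full inhibition by NEM control for full effect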
#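 USP2 core (10nM final) preincubated 30min RT with compound in 20mM Tris-HCl pH 8.0, 2mM CaCl2, 2mM beta-mercaptoethanol, 0.05% CHAPS; 25nM Ub-CHOP2 plus 25nM reporter substrate added, fluorescence (Ex485/Em531) read after 60min.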
# EPAC1 antagonist = qHTS for Antagonist of cAMP-regulated guanine nucleotide exchange factor 3 (EPAC1): primary screen | actives 0.14% (n = 360,000) | Potency, µM (series often up to 115 µM), for the others: at the top dose activity change, negative = inhibition, usual class: inhibitors | EPAC1 GEF assay, Rap1b-BODIPY-GDP exchange fluorescence;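 further: plate controls were vehicle for no effect and positive control for full effect; nearly all actives have a fitted effect of over 50% in size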
# EPAC1 ag = qHTS for Agonist of cAMP-regulated guanine nucleotide exchange factor 3 (EPAC1): primary screen | actives 0.073% (n = 360,000) | Potency, µM (titrated, usually from 154 µM), for inactives: at the highest dose activation, actives largely listed as activators | EPAC1 agonist qHTS, biochemical assay; response scale: 100% = response to 6.5 mM cAMP | AID 720707, 2013; further: nearly all actives have a fitted effect of over 60% in size
#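 Compounds were pinned as a concentration titration into mixtures of EPAC1 (100 nM), BODIPY-GDP-loaded Rap1B (250 nM) and GDP (50 uM). After 5 min at room temperature, fluorescence was followed for 30 min; activity was scaled to 6.5 mM cAMP.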
# EPAC2 antag = qHTS for Antagonist of cAMP-regulated guanine nucleotide exchange factor 2 (EPAC2): primary screen; Rap guanine nucleotide exchange factor 4 (Homo sapiens), Q8WZA2; EPAC2 GEF exchange of Rap1B-BODIPY-GDP, fluorescence; Potency, µM (highest dose often 114 µM), inactives show top-dose activity, negative = inhibition, actives largely listed as inhibitors; actives 0.18% (n = 360,000); AID 720708, 2013; further: on the % scale 0 is the no-effect control and ±100 the full control effect; nearly all actives have a fitted effect of over 45% in size
# The depositor's hits bear a star; i = inactive; ? = inconclusive; nt = no result given; [ ] = dose if it differs, or a comment. Most compounds without a hit are left out; they make up all but 0.44% or so of the library. The call rests on the fitted dose curve; in most records, active means well fitted curve in the direction sought with a large enough effect; inconclusive means small, poorly fitted or top-dose-only effect, or another doubt; inactive means no such curve, though single readings can be large; an effect the other way counts as inactive or inconclusive. Potency means the concentration at half of the fitted maximal effect.
SMILES,USP1-UAF1 inh,EPAC2 agonist,USP2a block,EPAC1 antagonist,EPAC1 ag,EPAC2 antag
COc1ccc2cc(CCC(C)=O)ccc2c1,?,6%,0%,-10%,-10%,28µM*
O=C(O)c1ccccc1C1=Nc2ccc(O)cc2Oc2cc(O)ccc21,28µM*,?,?,66%,100µM*,88%
COc1ccc(C(=O)c2sc3nc4c(c(C(F)(F)F)c3c2N)CN(C(C)=O)CC4)cc1OC,40µM*,nt,nt,nt,nt,nt
CCc1ccc(OCC(=O)Nc2cc(-c3nc4cc(C)ccc4o3)ccc2C)cc1,-26%,nt,nt,nt,nt,nt
Nc1ccc(/C=C/C(=O)c2cccs2)cc1,25µM*,24%,1%,22%,16%,17%
CC(C)CCn1c(Oc2ccccc2Cl)nc2c1c(=O)n(C)c(=O)n2C,-14%,0%,-6%,-12%,1%,32µM*
FC(F)(F)c1ccccc1Cc1c(-c2ccc(Cl)cc2)nc2ccc(Cl)cn12,nt,0%,nt,-20%,8%,56µM*
Cc1cc(C)nc(NS(=O)(=O)c2ccc(NC(=O)CN3C(=O)S/C(=C\c4ccccc4)C3=O)cc2)n1,?,6%,2%,79µM*,6%,-11%
COc1cc(NC(=O)NS(=O)(=O)c2ccc(C)cc2)cc(OC)c1,-19%,-10%,4%,18%,1%,16%[57.1 µM]
Cc1ccc(S(=O)(=O)N2[C@@H](c3ccc(Cl)cc3)C(C(=O)O)=C[C@H]2CC2CCCC2)cc1,-16%,4%,0%,-25%,-18%,-28%
O=C(NN=c1c(=O)c2ccccc2c1=O)c1ccccc1,32µM*,12%,1%,4%,4%,9%
O=c1cc2oc3cc(O)c(O)cc3c(-c3ccccc3[N+](=O)[O-])c-2cc1O,?,5%,?,79µM*,0%,?
COc1ccc(S(=O)(=O)Nc2cccc(-c3ccc(N4CCCCCC4)nn3)c2)cc1,-20%,nt,nt,nt,nt,nt
CCc1nc2cccnc2n1-c1ccc(CC(=O)Nc2cccc(C)c2C)cc1,-13%,nt,nt,nt,nt,nt
Cc1cccc(NC(=O)CSc2cn(CC(=O)N3CCC(C)CC3)c3ccccc23)c1C,5%,nt,nt,nt,nt,nt
COc1ccc(NC(=O)CSc2ccc3c4c(cccc24)C(=O)c2ccccc2-3)cc1,25µM*,20%,7%,17%,19%,13%
O=C(O)C1CCN(C(=O)c2ccccc2Cl)CC1,-15%,2%,7%,8%,2%,12%
O=C(OC[C@H]1O[C@@H](OC(=O)c2cc(O)c(O)c(OC(=O)c3cc(O)c(O)c(O)c3)c2)[C@H](OC(=O)c2cc(O)c(O)c(OC(=O)c3cc(O)c(O)c(O)c3)c2)[C@@H](OC(=O)c2cc(O)c(O)c(OC(=O)c3cc(O)c(O)c(O)c3)c2)[C@@H]1OC(=O)c1cc(O)c(O)c(OC(=O)c2cc(O)c(O)c(O)c2)c1)c1cc(O)c(O)c(OC(=O)c2cc(O)c(O)c(O)c2)c1,nt,nt,5µM*,nt,nt,nt
Oc1ccccc1C=Nc1cccc2ccccc12,-23%,-3%,-1%,-17%,6%,-6%
CCSC1=NC2(CCN(C(=O)NC3CCCCC3)CC2)N=C1c1ccc(C)cc1,11%,nt,nt,nt,nt,nt
O=C(c1ccccc1)c1ccc2nc(-c3ccco3)c(-c3ccco3)nc2c1,?,-6%,?,50µM*,-3%,-15%
CC(C)c1ccc(OC(=O)c2cc(-c3ccccc3)on2)cc1,-8%,nt,nt,nt,nt,nt
COc1ccc(N=Cc2cc(Cc3ccccc3Cl)cc([N+](=O)[O-])c2O)cc1OC,?,7%,1%,-16%,-8%,-11%
Cc1cc(Br)c2c(c1)[C@](O)(c1cn(C)c3ccccc13)C(=O)N2C,nt,5%,nt,-8%,3%,22µM*
CCOC(=O)c1cc2n(c1/N=C/N(C)C)-c1ccccc1C2=O,25µM*,100µM*,22%,137%,100µM*,48%
SMILES,USP1-UAF1 inh,EPAC2 agonist,USP2a block,EPAC1 antagonist,EPAC1 ag,EPAC2 antag
CCOc1ccccc1CNCc1c(C(=O)O)c(C)n(Cc2ccc(Cl)cc2)c1C,8%,nt,nt,nt,nt,nt
CCOC(=O)C1=C(c2ccccc2)N=c2s/c(=C\c3ccc(O)cc3)c(=O)n2C1c1cccs1 (stereo not given),28µM*,24%,1%,6%,24%,16%
Cc1ccc2nc(N3CCN(c4ccccc4F)CC3)c3nnnn3c2c1,16%,nt,nt,nt,nt,nt
O=C(O)C(c1ccccc1)N1C(=O)/C(=C\c2ccc(-c3ccccc3Cl)o2)SC1=S (stereo not given),?,112µM*,?,42%,-131%,90%
N=C1CCC(=N)c2c1c(O)c1ccccc1c2O,25µM*,29%,22%,?,18%,27%
CCc1ccc(CNC(=O)c2c(C)oc3ncn(CC(C)C)c(=O)c23)cc1,-11%,nt,nt,nt,nt,nt
O=C1NC(=S)SC1=Cc1ccc(F)cc1,-2%,-5%,nt,-21%,-7%,-27%
COc1ccc(S(=O)(=O)N2CCOC23CCN(S(=O)(=O)c2cccs2)CC3)cc1,-18%,-1%,-1%,-4%,56µM*,4%
Cc1ccc(/C=C2\S/C(=N/S(=O)(=O)c3cccs3)NC2=O)cc1,?,-8%,2%,40µM*,-9%,?
COc1cc(/C=C2\S/C(=N/S(=O)(=O)c3ccc(C)cc3)NC2=O)c([N+](=O)[O-])cc1OC,-14%,6%,1%,-7%,3%,6%
Cc1cc(C)c2nc(N3C(=O)C(O)=C(C(=O)c4ccco4)C3c3ccco3)sc2c1 (stereo not given),-10%,5%,-11%,50µM*,-12%,-7%
O=C(Nc1ccc2cn[nH]c2c1)c1c(Cl)cccc1Cl,2%,2%,7%,-8%,9%,0%
COc1cc(NC(C)CCCNC(C)C)c2ncccc2c1OC (stereo not given),?,-1%,nt,-1%,0%,-3%
COc1cc(/C=C2\SC(=O)N(c3ccccc3Cl)C2=O)cc([N+](=O)[O-])c1O,-20%,-5%,-7%,79µM*,0%,?
Cc1oc2ccc(O)c(CN3CCN(C)CC3)c2c1C(=O)Nc1cccc(C(F)(F)F)c1,-17%,nt,nt,nt,nt,nt
Cc1nc(C)c(-c2ccc(SCC(=O)Nc3ccc(Cl)c(Cl)c3)nn2)s1,-12%,nt,nt,nt,nt,nt
